PubChem BioAssay AID1495 (Sanford-Burnham Center for Chemical Genomics, 2009)
Entries with a potency or affinity are not part of this list. Active and inactive are the calls of the source.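 Rule for the calls: active = calorimetric dissociation constant under 10 µM against either the substrate-binding domain or full-length DnaK; inactive = the rest.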

What follows are compounds tested against Chaperone protein DnaK (Escherichia coli) (UniProt C3TRK2) (assay: E. coli DnaK binders, calorimetric Kd – biophysical, isothermal titration calorimetry, beta-domain, full-length DnaK, orthogonal assay for DnaK modulator project, SAR follow-up (AID 1495)). Details: purified DnaK, isothermal titration calorimetry binding.

Compound | outcome
Cc1ccc(CNC(=O)c2ccc([N+](=O)[O-])o2)cc1 | inactive
Cc1ccc(C(=O)NCc2ccc(F)cc2)o1 | inactive
O=C(Nc1ncc2ccccc2n1)c1cccs1 | active
O=C(NCc1ccccc1F)c1cccs1 | inactive
Cc1ccc(C(=O)NCc2ccc(Cl)cc2)o1 | inactive
